Experimental data published in article PMC7862700, “An all-to-all approach to the identification of sequence-specific readers for epigenetic DNA modifications on cytosine”.

What was measured:
Test in all cases: DAPPL (digital affinity profiling via proximity ligation, sequencing); 10 mM Tris-HCl pH 7.5, 50 mM NaCl, 1 mM DTT, 4% glycerol, room temperature, 30 min; GST-TFs on glutathione beads, 16-mer random dsDNA library, 0.1% formaldehyde crosslink after washing; high values mean tight binding
FLI1 = molecular target: T1, FLI1 (Homo sapiens, UniProt Q01543 1-452); conditions: protein: recombinant; tags: N-terminal GST; dsDNA, one strand shown
T1 sequence: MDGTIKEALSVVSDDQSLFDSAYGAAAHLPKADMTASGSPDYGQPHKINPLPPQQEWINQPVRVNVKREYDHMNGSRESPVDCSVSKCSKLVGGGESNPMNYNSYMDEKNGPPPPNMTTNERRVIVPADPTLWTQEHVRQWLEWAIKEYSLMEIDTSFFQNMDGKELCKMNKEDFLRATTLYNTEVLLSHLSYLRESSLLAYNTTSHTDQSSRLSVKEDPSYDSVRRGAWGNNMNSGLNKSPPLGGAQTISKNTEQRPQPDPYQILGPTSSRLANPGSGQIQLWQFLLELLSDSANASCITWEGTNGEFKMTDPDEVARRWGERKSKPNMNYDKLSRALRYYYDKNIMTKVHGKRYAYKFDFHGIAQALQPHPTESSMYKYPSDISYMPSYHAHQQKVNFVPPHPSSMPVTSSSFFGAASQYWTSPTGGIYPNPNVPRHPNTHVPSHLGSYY
Procedure, shortened: (§1)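 GST fusions of human transcription factors were expressed in yeast and captured with glutathione beads. Once given DNA barcodes and pooled alongside a tag-only sample, they were incubated for 30 min at room temperature with 200 nmole of a random double-stranded 16-mer DNA library in Tris/NaCl/DTT/glycerol buffer, then washed, crosslinked (0.1% formaldehyde), proximity-ligated, PCR-amplified and sequenced on an Illumina NextSeq500. The binding signal of each hexamer is its read frequency for a factor divided by its frequency for the tag-only sample.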

ELK1 = molecular target: T2, ELK1 (Homo sapiens, UniProt P19419 1-428); conditions: protein: recombinant; tags: N-terminal GST; dsDNA, one strand shown
T2 sequence: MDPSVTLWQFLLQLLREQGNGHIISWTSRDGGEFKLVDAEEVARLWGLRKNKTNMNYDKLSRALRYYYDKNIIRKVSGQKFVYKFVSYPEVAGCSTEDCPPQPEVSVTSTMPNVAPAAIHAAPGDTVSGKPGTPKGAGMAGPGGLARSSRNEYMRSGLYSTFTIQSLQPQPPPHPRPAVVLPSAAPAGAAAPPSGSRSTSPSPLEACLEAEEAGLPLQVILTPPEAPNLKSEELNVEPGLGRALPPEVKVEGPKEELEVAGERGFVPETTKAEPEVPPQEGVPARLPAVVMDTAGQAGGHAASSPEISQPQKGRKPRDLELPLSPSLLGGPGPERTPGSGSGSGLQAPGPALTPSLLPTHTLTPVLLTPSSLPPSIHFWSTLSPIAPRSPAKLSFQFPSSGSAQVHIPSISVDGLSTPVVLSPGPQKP
Procedure, shortened: as §1

GABPA = molecular target: T3, GABPA (Homo sapiens, UniProt Q06546 1-454); conditions: protein: recombinant; tags: N-terminal GST; dsDNA, one strand shown
T3 sequence: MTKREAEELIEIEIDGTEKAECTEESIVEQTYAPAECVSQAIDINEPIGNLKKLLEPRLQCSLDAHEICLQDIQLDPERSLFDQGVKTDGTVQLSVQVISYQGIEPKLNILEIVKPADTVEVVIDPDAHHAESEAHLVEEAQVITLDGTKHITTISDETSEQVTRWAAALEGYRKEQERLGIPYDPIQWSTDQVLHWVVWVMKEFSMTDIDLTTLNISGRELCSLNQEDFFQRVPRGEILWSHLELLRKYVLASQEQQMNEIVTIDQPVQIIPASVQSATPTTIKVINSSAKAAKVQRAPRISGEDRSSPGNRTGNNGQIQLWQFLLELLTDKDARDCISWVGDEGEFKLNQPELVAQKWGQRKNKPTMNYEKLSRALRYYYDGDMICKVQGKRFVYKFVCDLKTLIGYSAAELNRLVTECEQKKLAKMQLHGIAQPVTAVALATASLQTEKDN
Procedure, shortened: as §1

ERG = molecular target: T4, ERG (Homo sapiens, UniProt P11308 1-479); conditions: protein: recombinant; tags: N-terminal GST; dsDNA, one strand shown
T4 sequence: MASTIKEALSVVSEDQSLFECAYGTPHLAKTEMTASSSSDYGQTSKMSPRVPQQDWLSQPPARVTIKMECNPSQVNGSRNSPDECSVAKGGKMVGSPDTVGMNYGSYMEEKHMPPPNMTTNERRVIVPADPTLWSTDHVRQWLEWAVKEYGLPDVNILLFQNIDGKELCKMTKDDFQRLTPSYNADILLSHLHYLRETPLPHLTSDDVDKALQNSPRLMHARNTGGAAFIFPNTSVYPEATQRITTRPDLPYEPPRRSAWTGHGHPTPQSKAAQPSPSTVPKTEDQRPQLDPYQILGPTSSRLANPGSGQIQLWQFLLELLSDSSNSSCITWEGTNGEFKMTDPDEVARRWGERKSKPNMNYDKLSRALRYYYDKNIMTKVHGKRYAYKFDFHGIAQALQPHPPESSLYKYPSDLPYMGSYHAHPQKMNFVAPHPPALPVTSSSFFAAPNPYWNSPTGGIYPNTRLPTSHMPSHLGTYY
Procedure, shortened: as §1

ELF1 = ELF1 (Homo sapiens, UniProt P32519 1-619); conditions: protein: recombinant; tags: N-terminal GST; dsDNA, one strand shown
Procedure, shortened: as §1

EHF = molecular target: T5, EHF (Homo sapiens, UniProt Q9NZC4 1-300); conditions: protein: recombinant; tags: N-terminal GST; dsDNA, one strand shown
T5 sequence: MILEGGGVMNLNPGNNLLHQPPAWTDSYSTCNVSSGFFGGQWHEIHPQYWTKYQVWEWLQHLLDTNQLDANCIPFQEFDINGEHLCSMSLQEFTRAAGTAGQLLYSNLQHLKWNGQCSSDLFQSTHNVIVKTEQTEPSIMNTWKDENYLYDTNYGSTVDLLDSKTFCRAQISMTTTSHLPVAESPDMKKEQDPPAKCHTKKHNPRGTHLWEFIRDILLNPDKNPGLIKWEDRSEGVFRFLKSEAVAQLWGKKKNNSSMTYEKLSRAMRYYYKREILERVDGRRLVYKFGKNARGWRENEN
Procedure, shortened: as §1

SPI1 = SPI1 (Homo sapiens, UniProt P17947 1-270); conditions: protein: recombinant; tags: N-terminal GST; dsDNA, one strand shown
Procedure, shortened: as §1

SPIB = SPIB (Homo sapiens, UniProt Q01892 1-262); conditions: protein: recombinant; tags: N-terminal GST; dsDNA, one strand shown
Procedure, shortened: as §1

ELK3 = molecular target: T6, ELK3 (Homo sapiens, UniProt P41970 1-407); conditions: protein: recombinant; tags: N-terminal GST; dsDNA, one strand shown
T6 sequence: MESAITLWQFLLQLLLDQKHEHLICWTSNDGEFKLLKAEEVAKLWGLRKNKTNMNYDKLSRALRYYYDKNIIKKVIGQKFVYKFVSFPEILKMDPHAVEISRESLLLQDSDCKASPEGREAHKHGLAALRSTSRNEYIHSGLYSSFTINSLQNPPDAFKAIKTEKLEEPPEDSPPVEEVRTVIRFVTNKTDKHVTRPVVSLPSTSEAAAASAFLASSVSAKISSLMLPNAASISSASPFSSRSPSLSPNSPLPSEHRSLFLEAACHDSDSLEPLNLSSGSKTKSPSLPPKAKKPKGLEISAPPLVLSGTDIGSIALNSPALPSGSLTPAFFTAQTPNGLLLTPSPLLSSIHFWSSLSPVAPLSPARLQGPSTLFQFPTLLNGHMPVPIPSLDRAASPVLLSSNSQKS
Procedure, shortened: as §1

FEV = molecular target: T7, FEV (Homo sapiens, UniProt Q99581 1-238); conditions: protein: recombinant; tags: N-terminal GST; dsDNA, one strand shown
T7 sequence: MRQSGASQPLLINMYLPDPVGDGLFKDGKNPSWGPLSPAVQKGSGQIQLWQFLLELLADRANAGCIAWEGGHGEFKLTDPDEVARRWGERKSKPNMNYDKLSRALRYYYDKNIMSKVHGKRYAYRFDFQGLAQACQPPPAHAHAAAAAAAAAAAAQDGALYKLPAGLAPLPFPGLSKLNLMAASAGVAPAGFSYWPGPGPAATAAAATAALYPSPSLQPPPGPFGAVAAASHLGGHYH
Procedure, shortened: as §1

ETV5 = ETV5 (Homo sapiens, UniProt P41161 1-510); conditions: protein: recombinant; tags: N-terminal GST; dsDNA, one strand shown
Procedure, shortened: as §1

HSF1 = HSF1 (Homo sapiens, UniProt Q00613 1-529); conditions: protein: recombinant; tags: N-terminal GST; chain copies: 3; dsDNA, one strand shown
Procedure, shortened: as §1

SPIC = molecular target: T8, SPIC (Homo sapiens, UniProt Q8N5J4 1-248); conditions: protein: recombinant; tags: N-terminal GST; dsDNA, one strand shown
T8 sequence: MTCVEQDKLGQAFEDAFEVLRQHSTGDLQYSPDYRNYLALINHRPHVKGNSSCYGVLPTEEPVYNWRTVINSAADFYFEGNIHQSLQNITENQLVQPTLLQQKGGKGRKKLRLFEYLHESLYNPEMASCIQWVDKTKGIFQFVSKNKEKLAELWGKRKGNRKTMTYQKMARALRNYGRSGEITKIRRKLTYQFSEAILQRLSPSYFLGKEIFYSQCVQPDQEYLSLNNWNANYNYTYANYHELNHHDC
Procedure, shortened: as §1

ELF4 = ELF4 (Homo sapiens, UniProt Q99607 1-663); conditions: protein: recombinant; tags: N-terminal GST; dsDNA, one strand shown
Procedure, shortened: as §1

ELK4 = molecular target: T9, ELK4 (Homo sapiens, UniProt P28324-2 1-405); conditions: protein: recombinant; tags: N-terminal GST; dsDNA, one strand shown
T9 sequence: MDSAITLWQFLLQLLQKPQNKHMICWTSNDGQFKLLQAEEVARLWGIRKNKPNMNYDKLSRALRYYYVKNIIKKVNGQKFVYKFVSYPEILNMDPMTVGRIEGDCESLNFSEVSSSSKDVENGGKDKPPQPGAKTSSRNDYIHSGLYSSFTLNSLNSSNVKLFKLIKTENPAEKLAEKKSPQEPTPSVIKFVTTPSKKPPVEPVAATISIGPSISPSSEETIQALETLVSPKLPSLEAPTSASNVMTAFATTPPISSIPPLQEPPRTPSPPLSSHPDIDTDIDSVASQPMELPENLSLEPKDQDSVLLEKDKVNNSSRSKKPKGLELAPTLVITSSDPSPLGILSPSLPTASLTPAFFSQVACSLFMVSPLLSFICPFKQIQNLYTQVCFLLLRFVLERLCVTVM
Procedure, shortened: as §1

ETV2 = molecular target: T10, ETV2 (Homo sapiens, UniProt O00321 1-342); conditions: protein: recombinant; tags: N-terminal GST; dsDNA, one strand shown
T10 sequence: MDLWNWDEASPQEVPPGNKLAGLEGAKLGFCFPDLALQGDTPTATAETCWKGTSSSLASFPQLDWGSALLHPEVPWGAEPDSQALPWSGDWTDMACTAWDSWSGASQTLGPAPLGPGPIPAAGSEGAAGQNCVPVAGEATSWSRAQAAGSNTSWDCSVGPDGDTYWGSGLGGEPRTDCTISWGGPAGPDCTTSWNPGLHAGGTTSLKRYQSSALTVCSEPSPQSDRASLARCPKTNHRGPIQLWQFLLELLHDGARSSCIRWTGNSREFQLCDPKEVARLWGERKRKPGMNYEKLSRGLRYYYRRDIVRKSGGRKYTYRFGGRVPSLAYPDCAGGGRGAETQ
Procedure, shortened: as §1

ELF3 = molecular target: T11, ELF3 (Homo sapiens, UniProt P78545 1-371); conditions: protein: recombinant; tags: N-terminal GST; dsDNA, one strand shown
T11 sequence: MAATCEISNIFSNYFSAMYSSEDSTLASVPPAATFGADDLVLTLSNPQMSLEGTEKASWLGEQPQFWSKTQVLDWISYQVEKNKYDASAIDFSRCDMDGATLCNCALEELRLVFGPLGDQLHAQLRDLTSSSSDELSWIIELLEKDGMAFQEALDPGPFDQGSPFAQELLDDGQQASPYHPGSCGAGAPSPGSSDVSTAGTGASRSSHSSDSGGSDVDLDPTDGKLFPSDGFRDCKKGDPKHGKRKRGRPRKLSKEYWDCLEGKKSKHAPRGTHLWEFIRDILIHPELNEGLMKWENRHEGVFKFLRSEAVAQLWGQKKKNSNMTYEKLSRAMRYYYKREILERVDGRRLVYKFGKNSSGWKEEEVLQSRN
Procedure, shortened: as §1

CRX = CRX (Homo sapiens, UniProt O43186 1-299); conditions: protein: recombinant; tags: N-terminal GST; dsDNA, one strand shown
Procedure, shortened: as §1

ETV1 = ETV1 (Homo sapiens, UniProt P50549 1-477); conditions: protein: recombinant; tags: N-terminal GST; dsDNA, one strand shown
Procedure, shortened: as §1

ELF1, sequence (P32519 whole entry): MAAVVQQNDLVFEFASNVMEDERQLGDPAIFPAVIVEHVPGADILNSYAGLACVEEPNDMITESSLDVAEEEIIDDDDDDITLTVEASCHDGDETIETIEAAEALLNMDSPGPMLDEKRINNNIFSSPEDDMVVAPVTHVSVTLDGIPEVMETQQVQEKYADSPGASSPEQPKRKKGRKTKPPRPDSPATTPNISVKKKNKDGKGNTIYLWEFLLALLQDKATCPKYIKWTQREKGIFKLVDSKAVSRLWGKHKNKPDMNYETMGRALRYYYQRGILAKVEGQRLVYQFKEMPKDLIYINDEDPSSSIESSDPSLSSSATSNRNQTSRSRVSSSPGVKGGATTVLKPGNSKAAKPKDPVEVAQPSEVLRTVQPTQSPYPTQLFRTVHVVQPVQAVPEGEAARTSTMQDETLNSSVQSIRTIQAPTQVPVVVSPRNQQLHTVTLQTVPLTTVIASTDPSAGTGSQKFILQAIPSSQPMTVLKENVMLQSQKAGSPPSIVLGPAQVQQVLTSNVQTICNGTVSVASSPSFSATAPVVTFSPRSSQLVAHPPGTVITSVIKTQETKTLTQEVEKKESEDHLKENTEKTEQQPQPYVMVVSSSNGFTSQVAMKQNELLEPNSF
ETV5, sequence (P41161 whole entry): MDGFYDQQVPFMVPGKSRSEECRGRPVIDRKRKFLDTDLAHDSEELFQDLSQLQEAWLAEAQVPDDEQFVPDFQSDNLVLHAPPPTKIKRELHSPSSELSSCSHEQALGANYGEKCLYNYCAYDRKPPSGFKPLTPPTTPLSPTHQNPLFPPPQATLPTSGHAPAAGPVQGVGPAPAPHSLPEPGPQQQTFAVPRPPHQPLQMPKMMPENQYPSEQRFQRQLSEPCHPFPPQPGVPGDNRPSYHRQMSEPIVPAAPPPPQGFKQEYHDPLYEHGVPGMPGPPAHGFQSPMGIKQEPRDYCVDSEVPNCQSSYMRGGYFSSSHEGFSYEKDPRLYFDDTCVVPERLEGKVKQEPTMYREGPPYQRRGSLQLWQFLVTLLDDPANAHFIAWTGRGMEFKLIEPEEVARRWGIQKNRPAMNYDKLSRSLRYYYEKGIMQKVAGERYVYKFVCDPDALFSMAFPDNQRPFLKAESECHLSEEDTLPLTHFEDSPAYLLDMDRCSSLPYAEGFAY
SPIB, sequence (Q01892 whole entry): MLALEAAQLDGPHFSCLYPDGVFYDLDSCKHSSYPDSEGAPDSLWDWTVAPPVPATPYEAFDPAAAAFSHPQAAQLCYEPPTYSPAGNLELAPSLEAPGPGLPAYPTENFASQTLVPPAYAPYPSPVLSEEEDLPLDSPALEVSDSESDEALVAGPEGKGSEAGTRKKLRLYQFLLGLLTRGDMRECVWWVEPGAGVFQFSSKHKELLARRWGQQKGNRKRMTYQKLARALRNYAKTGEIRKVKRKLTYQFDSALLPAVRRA
HSF1, sequence (Q00613 whole entry): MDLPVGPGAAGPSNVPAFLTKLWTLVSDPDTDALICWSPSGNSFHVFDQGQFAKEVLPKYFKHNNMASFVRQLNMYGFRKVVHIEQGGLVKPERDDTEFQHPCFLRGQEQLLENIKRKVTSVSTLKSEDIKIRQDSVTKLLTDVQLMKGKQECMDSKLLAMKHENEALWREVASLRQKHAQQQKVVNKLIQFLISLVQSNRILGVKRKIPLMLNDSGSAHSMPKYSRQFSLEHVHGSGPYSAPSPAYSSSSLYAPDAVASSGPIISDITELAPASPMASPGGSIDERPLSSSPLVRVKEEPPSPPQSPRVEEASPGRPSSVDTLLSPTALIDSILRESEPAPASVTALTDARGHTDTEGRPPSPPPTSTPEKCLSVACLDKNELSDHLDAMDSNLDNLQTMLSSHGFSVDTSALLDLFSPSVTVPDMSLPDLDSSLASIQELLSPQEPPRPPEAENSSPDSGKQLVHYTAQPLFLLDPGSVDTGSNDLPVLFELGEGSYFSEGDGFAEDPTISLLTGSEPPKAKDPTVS
ETV1, sequence (P50549 whole entry): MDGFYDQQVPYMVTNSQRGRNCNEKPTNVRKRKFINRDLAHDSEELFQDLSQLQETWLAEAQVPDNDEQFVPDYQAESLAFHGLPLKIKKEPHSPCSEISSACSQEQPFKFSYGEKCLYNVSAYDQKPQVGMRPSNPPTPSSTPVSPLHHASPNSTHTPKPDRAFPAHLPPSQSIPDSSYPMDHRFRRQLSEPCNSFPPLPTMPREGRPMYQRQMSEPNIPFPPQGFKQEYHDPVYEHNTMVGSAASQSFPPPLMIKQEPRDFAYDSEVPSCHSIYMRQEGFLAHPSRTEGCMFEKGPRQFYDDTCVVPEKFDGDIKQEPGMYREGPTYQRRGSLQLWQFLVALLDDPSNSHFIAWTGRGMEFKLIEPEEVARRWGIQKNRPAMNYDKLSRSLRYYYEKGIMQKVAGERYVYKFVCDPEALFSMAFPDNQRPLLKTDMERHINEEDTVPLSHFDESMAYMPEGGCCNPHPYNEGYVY
ELF4, sequence (Q99607 whole entry): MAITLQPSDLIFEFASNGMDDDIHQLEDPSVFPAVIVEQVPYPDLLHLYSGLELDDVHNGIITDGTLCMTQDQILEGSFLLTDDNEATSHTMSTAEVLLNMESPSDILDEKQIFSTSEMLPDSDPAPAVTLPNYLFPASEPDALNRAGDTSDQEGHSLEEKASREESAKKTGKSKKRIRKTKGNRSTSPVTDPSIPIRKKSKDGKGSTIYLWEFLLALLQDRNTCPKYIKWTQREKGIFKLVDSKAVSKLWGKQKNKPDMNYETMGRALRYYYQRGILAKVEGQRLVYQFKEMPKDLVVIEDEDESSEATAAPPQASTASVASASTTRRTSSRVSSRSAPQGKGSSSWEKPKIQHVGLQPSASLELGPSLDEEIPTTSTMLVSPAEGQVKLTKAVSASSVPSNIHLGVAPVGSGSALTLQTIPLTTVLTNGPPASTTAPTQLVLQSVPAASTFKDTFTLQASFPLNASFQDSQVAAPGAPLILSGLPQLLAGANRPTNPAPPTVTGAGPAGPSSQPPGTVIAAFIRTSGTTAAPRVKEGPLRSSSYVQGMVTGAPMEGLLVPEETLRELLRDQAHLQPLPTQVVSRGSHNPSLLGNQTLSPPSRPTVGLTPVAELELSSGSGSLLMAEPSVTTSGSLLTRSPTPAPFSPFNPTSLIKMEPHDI
CRX, sequence (O43186 whole entry): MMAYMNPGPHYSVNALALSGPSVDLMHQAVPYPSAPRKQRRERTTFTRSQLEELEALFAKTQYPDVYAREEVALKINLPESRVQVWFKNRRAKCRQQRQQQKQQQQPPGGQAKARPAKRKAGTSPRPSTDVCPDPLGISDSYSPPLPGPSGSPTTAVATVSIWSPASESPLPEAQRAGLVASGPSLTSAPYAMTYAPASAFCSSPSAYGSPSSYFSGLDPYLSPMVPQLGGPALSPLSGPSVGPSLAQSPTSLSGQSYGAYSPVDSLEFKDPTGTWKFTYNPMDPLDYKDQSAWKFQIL

In the case of TTTGTA, the binding signal (FLI1) is reported as 1.64 fold enrichment (6-mer frequency, TF over GST control), the binding signal (ELK1) is reported as 1.47 fold enrichment (6-mer frequency, TF over GST control) and the binding signal (GABPA) is reported as 1.48 fold enrichment (6-mer frequency, TF over GST control). For the same sequence, the binding signal (ERG) was 1.53 fold enrichment (6-mer frequency, TF over GST control), the binding signal (ELF1) was 1.56 fold enrichment (6-mer frequency, TF over GST control) and the binding signal (EHF) was 1.55 fold enrichment (6-mer frequency, TF over GST control). For the same sequence, the binding signal (SPI1) was 1.54 fold enrichment (6-mer frequency, TF over GST control), the binding signal (SPIB) was 1.65 fold enrichment (6-mer frequency, TF over GST control) and the binding signal (ELK3) was 1.51 fold enrichment (6-mer frequency, TF over GST control). The binding signal (FEV) was 1.52 fold enrichment (6-mer frequency, TF over GST control), the binding signal (ETV5) was 1.64 fold enrichment (6-mer frequency, TF over GST control) and the binding signal (HSF1) was 1.65 fold enrichment (6-mer frequency, TF over GST control). The binding signal (SPIC) was 1.57 fold enrichment (6-mer frequency, TF over GST control), the binding signal (ELF4) was 1.58 fold enrichment (6-mer frequency, TF over GST control) and the binding signal (ELK4) was 1.75 fold enrichment (6-mer frequency, TF over GST control). The binding signal (ETV2) was 1.53 fold enrichment (6-mer frequency, TF over GST control), the binding signal (ELF3) was 1.61 fold enrichment (6-mer frequency, TF over GST control) and the binding signal (CRX) was 1.89 fold enrichment (6-mer frequency, TF over GST control). For the same sequence, the binding signal (ETV1) was 1.51 fold enrichment (6-mer frequency, TF over GST control).
